Test results: PubChem BioAssay (NCI)
Compounds without any hit were thinned out: in the full panel of roughly 83,000, 20% have a hit.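 Cell lines were cultured in 96-well plates, exposed to a single compound concentration, and assessed for percent growth 48 hours later.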 Unmarked numbers belong to inactive results. Calls of active or inactive are those of the source. Rule for the calls: active = growth percent below 10; inactive = the rest.

Each compound was assayed on HL-60(TB) leukemia (assay: NCI-60 one-dose screen, 48 h (100 = growth as untreated, 0 = no growth, -100 = all killed)). Details: 10 µM unless noted.

**Q.** How did the growth turn out when `CCOc1ccc(-c2c(C#N)c(-c3ccc(Cl)cc3)nc3n[nH]c(-c4ccc(Cl)cc4)c23)cc1OC` was run?
**A.** 4.06% (active)

**Q.** `O=C(c1ccc(O)cc1)C1[C@H](c2ccc(Cl)cc2)[C@@H](c2ccccc2)NC12C(=O)Nc1ccccc12` (some centres not stated) was tested. Which growth did it give?
**A.** -33.3% (active)

**Q.** With `Oc1ccc(/C=C2\CCCc3cc4ccc(O)cc4[o+]c32)c(O)c1` as the compound, how does the growth read?
**A.** 33.4%

**Q.** With `CN(C)c1nc(NCCNS(=O)(=O)c2ccc(C(=O)/C=C/c3ccc(C(F)(F)F)cc3)cc2)nc(N2CCOCC2)n1` as the compound, how does the growth read?
**A.** -25.1% (active)

**Q.** For `CC1=C(C(=O)Nc2ccccc2)C(c2ccc3ccccc3c2)n2c(nc3ccccc32)N1` (configuration not stated), which growth is on record?
**A.** 57.4%

**Q.** How did the growth turn out when `COC[C@@H](CC(C)C)N=C1N/C(=C\c2ccc3ncsc3c2)C(=O)N1C` was run?
**A.** -1.54% (active)

**Q.** How did the growth turn out when `C#C[C@]1(O)CC[C@H]2[C@@H]3CC=C4c5sc(Nc6ccc(N(C)C)cc6)nc5CC[C@]4(C)[C@H]3CC[C@@]21C` was run?
**A.** -26.1% (active)

**Q.** How did the growth turn out when `C=CCSc1nnc(-c2ccc(-c3nc4ccccc4[nH]3)cc2)o1` was run?
**A.** 57.6%

**Q.** With `O=C1c2c(c3c4cc(F)ccc4oc3c3[nH]c4ccc(Br)cc4c23)C(=O)N1O` as the compound, how does the growth read?
**A.** 16.9%

**Q.** For `Cc1ccc(-c2cc(C(=O)N=Nc3c(O)[nH]c4ccccc34)c3ccccc3n2)cc1`, which growth is on record?
**A.** 28.2%

**Q.** For `NC1=NC(c2ccccc2Cl)N=C(Nc2nn[nH]n2)N1` (configuration not stated), which growth is on record?
**A.** 110%

**Q.** For `CC1(C)CC[C@]2(C(=O)Nc3ccc(F)cc3)CC[C@]3(C)C(=CCC4[C@@]5(C)C[C@@H](O)[C@H](O)[C@@](C)(CO)C5CC[C@]43C)C2C1` (some centres not stated), which growth is on record?
**A.** -11.7% (active)

**Q.** `Cc1ccc(-c2nc(Nc3ccc(C)c(S(N)(=O)=O)c3)c3ccccc3n2)cc1` was tested. Which growth did it give?
**A.** 89.1%

**Q.** For `Cc1cccc(C)c1Nc1nnc(-c2c[nH]c3ccccc23)o1`, which growth is on record?
**A.** 97.2%

**Q.** `CC(C)c1sc(NC(=O)c2cc(NC(=O)c3cc(NC(=O)c4cscn4)cn3C)cn2C)nc1C(=O)NCCCN(C)C` was tested. Which growth did it give?
**A.** -22.6% (active)

**Q.** With `Cc1cccc(-c2nc(Nc3cccc(S(N)(=O)=O)c3)c3ccccc3n2)c1` as the compound, how does the growth read?
**A.** 44.9%

**Q.** With `O=C(O)c1cccc(-c2ccc(/C=N/NC(=O)c3[nH]c4ccc(Br)cc4c3-c3ccccc3)s2)c1` as the compound, how does the growth read?
**A.** 42.4%

**Q.** With `Cc1ccc([C@H]2C(C(=O)c3ccc(Cl)cc3)C3(N[C@@H]2c2ccccc2)C(=O)Nc2ccc(Cl)cc23)cc1` (some centres not stated) as the compound, how does the growth read?
**A.** 34.1%

**Q.** With `COc1ccc(-c2cc(C(=O)OCc3ccc(Br)cc3)nn2-c2ccc(S(C)(=O)=O)cc2)cc1OC` as the compound, how does the growth read?
**A.** 83.6%

**Q.** Which growth does the source give for `COc1ccc(N2N=C(c3ccc4c(c3)OCO4)CC2c2cccc(NC(=O)CCCNS(=O)(=O)c3ccc(F)cc3)c2)cc1` (configuration not stated) here?
**A.** 55.7%

**Q.** With `O=C(O)CC1S/C(=N/N=C/c2nc3ccccc3s2)NC1=O` (configuration not stated) as the compound, how does the growth read?
**A.** 98.4%

**Q.** Which growth does the source give for `CC(=O)Oc1ccccc1C(=O)[Se]C(=NC1CCCCC1)NC1CCCCC1` here?
**A.** -17.5% (active)

**Q.** Which growth does the source give for `CCCCCCCCc1ccc(C(=O)Nc2cccc(O)c2)cc1` here?
**A.** 56.5%

**Q.** With `Cc1ccc(-c2nc(Nc3ccccc3S(N)(=O)=O)c3ccccc3n2)cc1` as the compound, how does the growth read?
**A.** 81.1%

**Q.** `O=c1cc(-c2ccccc2)oc2cc(OCCCC[P+](c3ccccc3)(c3ccccc3)c3ccccc3)cc(O)c12` was tested. Which growth did it give?
**A.** -51.5% (active)

**Q.** `CN1CCCN(Cc2ccc(C(=O)Nc3cccc(Nc4ccc5cc(O)ccc5n4)c3)cc2C(F)(F)F)CC1` was tested. Which growth did it give?
**A.** 73.7%

**Q.** How did the growth turn out when `Cc1ccc(C(=O)Nc2cc(-n3ccnc3C)cc(C(F)(F)F)c2)cc1C#Cc1cnc2cccnn12` was run?
**A.** -28.8% (active)
